Source: PubChem BioAssay (NCI)
This is part of a sample that, as a whole, favours compounds with a hit. Of some 79,000 tested, about 15% had one in any assay. The source made the active and inactive calls. Cut-off read from the data, not from the text of the source: active = growth inhibition above about 70%; inactive = the rest.

Experiments:
[1] = NCI Yeast Anticancer Drug Screen. Data for the rad50 strain (AID 155);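 note: 0% = growth of vehicle-only cultures of the same strain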; conditions: S. cerevisiae rad50 strain growth inhibition; at 50.0 µM; stronger effect = higher value
How it was run: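 DNA repair mutant yeast, compound exposure, growth read-out; inhibition is taken relative to vehicle.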

[2] = NCI Yeast Anticancer Drug Screen. Data for the mec2-1 strain (AID 157); conditions: S. cerevisiae mec2-1 strain, at 50.0 µM, stronger effect = higher value
How it was run: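 Cells of the genetically defined mec2-1 yeast strain are incubated with test compound. Inhibition of growth is calculated against vehicle-treated controls.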

[3] = NCI Yeast Anticancer Drug Screen. Data for the sgs1 mgt1 strain (AID 161);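 note: 0% = growth of cultures given vehicle only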; conditions: S. cerevisiae sgs1 mgt1 strain, at 50.0 µM, stronger effect = higher value
How it was run: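 Read-out: growth inhibition vs vehicle controls. Cells: mutant yeast strain deficient in DNA damage repair.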

[4] = NCI Yeast Anticancer Drug Screen. Data for the cln2 rad14 strain (AID 165);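 note: 0% = growth equal to vehicle treated cultures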; conditions: S. cerevisiae cln2 rad14 strain, at 50.0 µM, stronger effect = higher value
How it was run: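 The screen exposed genetically defined yeast (cln2 rad14) to test compounds and scored growth inhibition relative to vehicle-treated controls.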

[5] = NCI Yeast Anticancer Drug Screen. Data for the bub3 strain (AID 167); conditions: S. cerevisiae bub3 mutant strain, at 50.0 µM, stronger effect = higher value
How it was run: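 In this screen, a yeast mutant lacking normal mitotic checkpoint function is challenged with compound. Relative growth versus vehicle gives the inhibition value.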

[6] = NCI Yeast Anticancer Drug Screen. Data for the mlh1 rad18 strain (AID 175); conditions: S. cerevisiae mlh1 rad18 strain growth inhibition; at 50.0 µM; stronger effect = higher value
How it was run: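 Compound-treated yeast growth, normalised to vehicle controls. Strain bears defined DNA repair mutations.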

Measured: growth inhibition

CCOC(=O)C1(C)CCc2sc(N)c(C#N)c21 (centres undefined)
inactive: [1] -29.2% | [2] -2.4% | [3] 3.75% | [4] -10.8% | [5] 2.8% | [6] -8.5%

CC(=O)OCC(OC(C)=O)C(OC(C)=O)C(OC(C)=O)C(S)S (centres undefined)
inactive: [1] 5.2% | [2] 50.1% | [3] 30.1% | [4] -4.2% | [5] 29.9% | [6] 28.9%

O=C1NCCCC1CCO (centres undefined)
inactive: [1] -8.35% | [2] -3.65% | [3] -7.95% | [4] -3.65% | [5] 5.5% | [6] -3.85%

c1cc2c3c(cccc3c1)-c1nc3ccccc3nc1-2
inactive: [1] -5.1% | [2] -21.4% | [3] -5.2% | [4] 4.05% | [5] 0.2% | [6] 19.8%

CC1CN(c2nc3ccccc3o2)C(C)CN1c1nc2ccccc2o1 (centres undefined)
inactive: [1] -7.15% | [2] 5.6% | [3] -9.1% | [4] 11.8% | [5] 9.9% | [6] -12.3%

NCc1cnccn1
inactive: [1] -7.05% | [2] 10.6% | [3] -4.65% | [4] 8.45% | [5] 1.1% | [6] -1.85%

Cc1ccncc1S(=O)(=O)O
inactive: [1] 14.6% | [2] 8.85% | [3] 2.3% | [4] -12.2% | [5] 1.7% | [6] 1.75%

CCOC(=O)C(=O)Nc1ccccc1C(C)C
inactive: [1] 12.4% | [2] 6.05% | [3] 0.2% | [4] -7.15% | [5] -9% | [6] 6.35%

CCC(C)CC(C)C1=NC(C)(C)CC(C)O1 (centres undefined)
inactive: [1] 3.65% | [2] -6.55% | [3] 0.75% | [4] -16.6% | [5] 0.2% | [6] 8.3%

CNC(=O)SCC(N)C(=O)O (centres undefined)
inactive: [1] 1.25% | [2] -4.85% | [3] -8.3% | [4] -16.4% | [5] -0.9% | [6] 2%

COC(=O)N/N=C(/c1nc2ccc([N+](=O)[O-])cc2[nH]c1=O)C(O)c1ccc(OC)c(OC)c1 (centres undefined)
inactive: [1] -3.3% | [2] 0.35% | [3] -3.05% | [4] 17.7% | [5] 26.5% | [6] 6.2%

Nc1nc(N)c(N=Nc2cc(Cl)c([N+](=O)[O-])cc2Cl)c(=O)[nH]1
inactive: [1] 13.2% | [2] -3.75% | [3] -10.9% | [4] -7.15% | [5] -1.35% | [6] -11.1%

O=[N+]([O-])C(/C=C(\Cl)[N+](=O)[O-])=C(N1CCOCC1)N1CCOCC1
inactive: [1] -4.7% | [2] -1.2% | [3] 24.9% | [4] -9.5% | [5] 13.9% | [6] 5.45%

COCOc1ccc(-c2ccc(O)cc2)cc1
inactive: [1] 10.8% | [2] 9.95% | [3] 0% | [4] -47.2% | [5] 18.9% | [6] 5.15%

O=c1[nH]c(=S)[nH]c2[nH]c(=S)ncc12
inactive: [1] -26.8% | [2] -43.1% | [3] -31.8% | [4] 1.9% | [5] -13.1% | [6] -15.1%

COCCCNC(=O)CC(=O)NCCCOC
inactive: [1] 13.4% | [2] -2.3% | [3] 24.8% | [4] 6.55% | [5] 5% | [6] 29.4%

C/C(=C\C(N)=O)C(C)(C)C
inactive: [1] 4.15% | [2] -2.25% | [3] 9.35% | [4] 10.3% | [5] 21.9% | [6] -41.1%

Oc1ccccc1CN1CCOCC1
inactive: [1] 22.4% | [2] 9.3% | [3] 26.9% | [4] 13.8% | [5] -7.2% | [6] 28.5%

CCCCCC1CCC(OC(=O)NC)CC1 (centres undefined)
inactive: [1] 2% | [2] 9.85% | [3] -0.6% | [4] -19.9% | [5] 25.4% | [6] -6.95%

C=C(C)C(=O)N1c2ccc(OC)cc2CC1C(=O)OCC (centres undefined)
inactive: [1] -1.6% | [2] 16.6% | [3] 7.05% | [4] 12.8% | [5] 15.8% | [6] 4.55%

Cc1nc2ccc(S(=O)(=O)Nc3ccccc3Cl)cc2c(=O)n1NC(=O)CNc1ccccc1Cl
inactive: [1] 26.4% | [2] 0.2% | [3] 13.4% | [4] 6.95% | [5] 21.8% | [6] 21.3%

ClC/C=C/COC1CCCCO1 (centres undefined)
inactive: [1] 6.8% | [2] -8.55% | [3] -8.5% | [4] -13.8% | [5] -7.6% | [6] -8.9%

O=S(=O)(CC1=NC2C=CC=CC2N=C1)NCc1ccccc1 (centres undefined)
inactive: [1] 7.3% | [2] -18.9% | [3] 12.8% | [4] 30.3% | [5] 25.6% | [6] -11.8%

CC(=O)Oc1ccc2c(c1)oc1c3ccc(OC(C)=O)cc3n(C)c(=O)c21
inactive: [1] -20.1% | [2] -44.8% | [3] -16% | [4] -4.3% | [5] -7.95% | [6] -23.4%

Cc1nc(N)nc2c1CCC(=O)N2
inactive: [1] 11.7% | [2] 7.6% | [3] -3.1% | [4] -37.6% | [5] 0.65% | [6] 1.7%

O/N=C1/C2C=CC(C2)C1Cl (centres undefined)
inactive: [1] 1.35% | [2] -5.75% | [3] 11.7% | [4] 13.7% | [5] -10.1% | [6] -16.9%

CCCC(C)C(=O)OC1CCCC1 (centres undefined)
inactive: [1] 11% | [2] -8.1% | [3] 5.3% | [4] -5.1% | [5] 13.6% | [6] 2.95%

OCC1OC(n2cc[nH]c2=S)C(O)C1O (centres undefined)
inactive: [1] 8.5% | [2] 7.6% | [3] -2.6% | [4] 4.45% | [5] 10.2% | [6] -12.7%

CC(Cc1ccccc1)Nc1ncnc2c1ncn2C1OC(CO)CC1O (centres undefined)
inactive: [1] 7.5% | [2] 2.35% | [3] 12.6% | [4] 1.6% | [5] 2.3% | [6] -11.7%

Cc1nc2cc(Nc3ccccc3C(=O)O)ccc2s1
inactive: [1] -43.3% | [2] -36.6% | [3] -50.6% | [4] -0.7% | [5] -22.2% | [6] -25.9%

COC(=O)C1=C(O)/C(=C\c2ccccc2)NC1=O
inactive: [1] 9.35% | [2] -11.3% | [3] -12.9% | [4] -40.4% | [5] -17.8% | [6] -5.7%

NCC(=O)N[C@H]1c2ccsc2/C(=N/O)[C@H]1O
inactive: [1] 3.1% | [2] 5.95% | [3] 3.65% | [4] 11.3% | [5] -10.2% | [6] 33.2%

C/C(N=NC(=S)N1CCCCC1C)=C1\C=CC=CN1O (centres undefined)
active: [4] 89.4%
inactive: [1] 49.2% | [2] 4.25% | [3] 54.7% | [5] 20.1% | [6] 20.6%

O=S(=O)(O)c1ccc(Nc2ccnc3cc(Cl)ccc23)cc1
inactive: [1] -21.4% | [2] -32.1% | [3] -39.8% | [4] -3.9% | [5] -29.1% | [6] -10%

COc1cc(C(=O)n2c(=O)oc(=O)c3cc([N+](=O)[O-])ccc32)cc(OC)c1OC
inactive: [1] -15.4% | [2] -6.15% | [3] -16.4% | [4] -6.65% | [5] 1.6% | [6] 2.2%

COc1ccc(NC(=O)CC(=O)NN)cc1
inactive: [1] -5.4% | [2] -0.05% | [3] 3.4% | [4] -1.5% | [5] -9.55% | [6] 9.2%

COc1cc(C=O)cc(OC)c1
inactive: [1] -19.3% | [2] -49.3% | [3] -20.4% | [4] 12.4% | [5] -51% | [6] -2.25%

Clc1ccc(N=Cc2ccc(C=Nc3ccc(Cl)cc3)cc2)cc1
inactive: [1] 8% | [2] 9.25% | [3] 24.1% | [4] 21.6% | [5] 15% | [6] 19.9%

COC(=O)/C(=N/Nc1cccc(Cl)c1)C(C(=O)C(=O)Nc1cccc(Cl)c1C)c1nc2ccccc2nc1C (centres undefined)
inactive: [1] 44.8% | [2] 17.9% | [3] 42% | [4] 39.3% | [5] 11.8% | [6] 14.3%
